# Measurements from PubChem BioAssay (Tox21).
# Inconclusive results are not listed. A call without a number means that no potency is given here. Active and inactive are the calls of the source. Calls come from the whole dose curve.
# Assay: qHTS assay to identify small molecule agonists of the hypoxia (HIF-1) signaling pathway - cell viability counter screen (AID 1224844); note: nearly all actives have a fitted effect of over 50% in size
# Conditions: HRE-bla ME-180 viability, CellTiter-Glo luminescence, 17 h; series mostly up to 76.8 µM
# Excerpt: National Center for Advancing Translational Sciences [NCATS]
# NIH Chemical Genomics Center [NCGC]
# U.S. Environmental Protection Agency [EPA]
# National Institutes of Environmental Health Sciences [NIEHS]
# National Toxicology Program [NTP]
# U.S. Food and Drug Administration [FDA]
# Hypoxia-inducible factor-1 (HIF-1) is the major hypoxia-regulated transcription factor that controls cellular responses to low oxygen concentration. HIF-1 is composed of two subunits: hypoxia responsive HIF-1-alpha and constitutively expressed HIF-1-beta, which is also known as aryl hydrocarbon receptor nuclear translocator. During hypoxic conditions, HIF-1-alpha heterodimerizes with HIF-1-beta and translocates into the nucleus where the HIF-1 complex binds to the hypoxia-response element (HRE) and activates expression of target genes such as VEGF (vascular endothelial growth factor). The HIF-1 pathway is essential to normal growth and development, and is involved in the pathophysiology of cancer, inflammation, and ischemia.
# Using a beta-lactamase reporter-gene under control of the hypoxia response element, a cell-based assay [CellSensor(TM) HRE-bla ME-180 from Life Technologies, Carlsbad, CA] was used to measure hypoxia-induced signaling. Tox21 10K library compounds were measured for their ability to induce the reporter gene activity. The cytotoxicity of the Tox21 compound library against HRE-bla ME-180 cell line was tested in parallel by measuring cell viability using CellTiter-Glo assay (Promega, Madison, WI) in the same assay wells.
# Tox21 Assay Protocol Summary:
# HRE-bla ME-180 cells were dispensed at 2,000 cells per well in 6 uL of assay medium containing 0.5% dialyzed FBS into black wall/clear-bottom 1536-well plates using a Multidrop Combi (Thermo Scientific, Waltham, MA) dispenser. After the assay plates were incubated at 37C and 5% CO2 for 5 hrs, 23 nL of compounds dissolved in DMSO, positive controls or DMSO only was transferred to each well of the assay plate using a Pintool station (Kalypsys, San Diego, CA). The assay plates were incubated at 37C and 5% CO2 for 17 hrs. One uL of LiveBLAzerTM B/G FRET substrate (CCF4-AM) (Life Technologies) was added to each well using a Flying Reagent Dispenser (FRD, Aurora Discovery, San Diego, CA). After 2 hr incubation at room temperature, fluorescence intensity (405 nm excitation, 460 nm and 530 nm emissions) was measured using an Envision plate reader (PerkinElmer, Shelton, CT). For cytotoxicity, 4 ul/well of CellTiter-Glo reagent was added into the assay plates using an FRD. After 30 min incubation at room temperature, the luminescence intensity was measured using a ViewLux plate reader (PerkinElmer).
# Potency is the fitted concentration of half-maximal effect.
row,SMILES,Potency
1,CCN(CC)CCNC(=O)COc1ccc(OC)cc1,inactive
2,CCCCCCCCC(CCCCCC)C(=O)O (stereo not given),43.6 µM (active)
3,CCC1NC(=O)c2cc(S(N)(=O)=O)c(Cl)cc2N1 (stereo not given),inactive
4,C(=C\c1ccccc1)/c1ccccc1,inactive
5,O=C(O)CCc1nc(-c2ccccc2)c(-c2ccccc2)o1,inactive
6,CC(=O)OCCN(CCOC(C)=O)c1ccc(N=Nc2ccc([N+](=O)[O-])cc2C#N)cc1,inactive
7,Oc1cccc(O)c1O,inactive
8,CCCCCCC(C)(C)C(=O)O,inactive
9,COC(=O)CCS,inactive
10,C=C(C)C(=O)OCCCCCCCCCCCCC,inactive
11,COc1cc(C(=O)NCCCCCC(=O)O)cc(OC)c1OC,inactive
12,C[C@@H](CN(C)C)CN1c2ccccc2Sc2ccccc21,19 µM (active)
13,CCCCC(CC)CN (stereo not given),inactive
14,CCOC(=O)c1ccc(OCCN2C[C@H](O)[C@@H](O)[C@H](O)[C@H]2CO)cc1,inactive
15,CN1CCCC(n2nc(Cc3ccc(Cl)cc3)c3ccccc3c2=O)CC1 (stereo not given),21.3 µM (active)
16,O=C(Nc1cccc2c(=O)cc(-c3nn[nH]n3)oc12)c1ccc(OCCCCc2ccccc2)cc1,5.35 µM (active)
17,C/C=C(/C(=C/C)c1ccc(O)cc1)c1ccc(O)cc1,inactive
18,COC(=O)CS,inactive
19,O=C(/C=C/c1ccccc1)OCCc1ccccc1,inactive
20,CC(CCC(=O)O)C(=O)O (stereo not given),inactive

row,SMILES,Potency
1,CN1CCCN=C1COC(=O)C(O)(c1ccccc1)C1CCCCC1 (stereo not given),inactive
2,Cc1cccc(N(C)C(=S)Oc2ccc3c(c2)CCC3)c1,inactive
3,O=C1C(=O)c2ccccc2C(O)=C1C1CCC(c2ccc(Cl)cc2)CC1 (stereo not given),inactive
4,C1COC1,inactive
5,Nc1ncnc2c1ncn2[C@H]1CC[C@@H](CO)O1,inactive
6,Cc1[nH]cnc1CN1CCc2c(c3ccccc3n2C)C1=O,inactive
7,CCC(=O)OC,inactive
8,CC(C)Nc1cccnc1N1CCN(C(=O)c2cc3cc(NS(C)(=O)=O)ccc3[nH]2)CC1,inactive
9,O=C1NC(=O)c2cc([N+](=O)[O-])ccc21,inactive
10,CC1CC(C)C(=O)C1=O (stereo not given),inactive
11,O=C(CCCN1CC=C(n2c(=O)[nH]c3ccccc32)CC1)c1ccc(F)cc1,inactive
12,CO[C@]1(NC(=O)CSC(F)F)C(=O)N2C(C(=O)O)=C(CSc3nnnn3CCO)CO[C@H]21,inactive
13,OCCN1CCN(CCCN2c3ccccc3Sc3ccc(Cl)cc32)CC1,15.1 µM (active)
14,Nc1cccc2c1CN(C1CCC(=O)NC1=O)C2=O (stereo not given),inactive
15,CC1(C)S[C@@H]2[C@H](NC(=O)C(c3ccccc3)S(=O)(=O)O)C(=O)N2[C@H]1C(=O)O (stereo not given in full),inactive
16,CC(=O)[C@H]1[C@H](C#N)C[C@H]2[C@@H]3CC=C4C[C@@H](O)CC[C@]4(C)[C@H]3CC[C@@]21C,inactive
17,O=[N+]([O-])c1ccc(O/N=C/c2cc(Br)c(O)c(Br)c2)c([N+](=O)[O-])c1,inactive
18,Cc1ccc(CO)cc1,inactive
19,c1ccc(C[n+]2cccc3ccccc32)cc1,inactive
20,c1ccc2c(c1)CCc1ccccc1N2,inactive
